Laboratory results reported in paper PMC7862700, “An all-to-all approach to the identification of sequence-specific readers for epigenetic DNA modifications on cytosine”.

How the values were obtained:
Assay in all cases: DAPPL (digital affinity profiling via proximity ligation, sequencing); 10 mM Tris-HCl pH 7.5, 50 mM NaCl, 1 mM DTT, 4% glycerol, room temperature, 30 min; GST-TFs on glutathione beads, 16-mer random dsDNA library, 0.1% formaldehyde crosslink after washing; high values mean tight binding
Details in all cases: protein: recombinant; tags: N-terminal GST; dsDNA, one strand shown
ELK1 = target: T1, ELK1 (Homo sapiens, UniProt P19419 1-428)
T1 sequence: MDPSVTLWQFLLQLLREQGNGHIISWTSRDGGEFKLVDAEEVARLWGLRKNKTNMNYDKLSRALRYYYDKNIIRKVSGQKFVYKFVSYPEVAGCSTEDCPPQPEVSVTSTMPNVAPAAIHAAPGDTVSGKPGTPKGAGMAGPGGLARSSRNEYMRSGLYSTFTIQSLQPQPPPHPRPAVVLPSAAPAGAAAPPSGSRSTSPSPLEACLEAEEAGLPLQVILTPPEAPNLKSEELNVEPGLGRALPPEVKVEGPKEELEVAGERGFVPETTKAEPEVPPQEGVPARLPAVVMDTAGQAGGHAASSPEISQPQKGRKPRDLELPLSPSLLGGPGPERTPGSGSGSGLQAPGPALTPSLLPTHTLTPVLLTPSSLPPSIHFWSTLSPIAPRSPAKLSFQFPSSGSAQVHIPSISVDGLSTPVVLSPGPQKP
In short: (§1)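 Beads coated with glutathione captured GST-fused human transcription factors that had been expressed in yeast, and the factors were then given DNA barcodes and pooled with a tag-only sample. The pools were incubated with 200 nmole of a random double-stranded 16-mer DNA library in Tris/NaCl/DTT/glycerol buffer for 30 min at room temperature, washed, crosslinked with 0.1% formaldehyde and proximity-ligated with BsaI/T4 ligase at 37 °C for 1 h. PCR amplification and Illumina NextSeq500 sequencing came last. Binding signal is each hexamer's read frequency for a factor divided by its frequency for the tag-only sample.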

GABPA = target: T2, GABPA (Homo sapiens, UniProt Q06546 1-454)
T2 sequence: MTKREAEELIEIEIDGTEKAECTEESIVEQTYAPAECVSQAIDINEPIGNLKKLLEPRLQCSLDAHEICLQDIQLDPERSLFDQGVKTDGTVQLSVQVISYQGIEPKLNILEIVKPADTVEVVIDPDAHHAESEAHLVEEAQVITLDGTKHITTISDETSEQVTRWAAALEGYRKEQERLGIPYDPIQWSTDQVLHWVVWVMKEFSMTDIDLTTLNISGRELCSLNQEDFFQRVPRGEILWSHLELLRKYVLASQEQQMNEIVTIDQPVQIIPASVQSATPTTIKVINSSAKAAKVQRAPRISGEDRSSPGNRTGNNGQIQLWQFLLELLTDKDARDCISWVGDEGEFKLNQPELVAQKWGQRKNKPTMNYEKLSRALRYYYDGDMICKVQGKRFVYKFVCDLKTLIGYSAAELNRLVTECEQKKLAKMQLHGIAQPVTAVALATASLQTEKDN
In short: as §1

ERG = target: T3, ERG (Homo sapiens, UniProt P11308 1-479)
T3 sequence: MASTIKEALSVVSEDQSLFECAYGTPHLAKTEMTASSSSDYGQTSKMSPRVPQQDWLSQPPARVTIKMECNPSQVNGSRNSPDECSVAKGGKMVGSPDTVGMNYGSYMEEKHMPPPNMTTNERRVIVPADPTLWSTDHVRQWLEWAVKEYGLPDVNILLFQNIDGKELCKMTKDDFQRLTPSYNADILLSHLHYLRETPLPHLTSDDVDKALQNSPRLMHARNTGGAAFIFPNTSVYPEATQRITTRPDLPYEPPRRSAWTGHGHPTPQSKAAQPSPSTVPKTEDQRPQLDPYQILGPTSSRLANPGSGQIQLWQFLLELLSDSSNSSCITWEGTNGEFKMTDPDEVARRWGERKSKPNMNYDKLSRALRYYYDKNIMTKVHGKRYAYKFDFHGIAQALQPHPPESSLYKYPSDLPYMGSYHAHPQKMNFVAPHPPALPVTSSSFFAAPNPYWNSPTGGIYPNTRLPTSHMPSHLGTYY
In short: as §1

ELF1 = ELF1 (Homo sapiens, UniProt P32519 1-619)
In short: as §1

ELK3 = target: T4, ELK3 (Homo sapiens, UniProt P41970 1-407)
T4 sequence: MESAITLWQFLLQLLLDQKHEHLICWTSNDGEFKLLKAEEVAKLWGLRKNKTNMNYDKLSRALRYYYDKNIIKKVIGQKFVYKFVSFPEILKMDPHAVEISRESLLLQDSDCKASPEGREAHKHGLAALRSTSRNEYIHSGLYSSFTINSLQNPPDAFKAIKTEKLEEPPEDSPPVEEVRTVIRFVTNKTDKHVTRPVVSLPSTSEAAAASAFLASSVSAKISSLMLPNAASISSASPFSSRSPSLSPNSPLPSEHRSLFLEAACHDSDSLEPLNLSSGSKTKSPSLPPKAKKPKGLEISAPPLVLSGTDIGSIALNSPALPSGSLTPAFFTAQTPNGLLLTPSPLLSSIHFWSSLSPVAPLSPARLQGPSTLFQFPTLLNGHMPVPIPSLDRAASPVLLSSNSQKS
In short: as §1

SPIC = target: T5, SPIC (Homo sapiens, UniProt Q8N5J4 1-248)
T5 sequence: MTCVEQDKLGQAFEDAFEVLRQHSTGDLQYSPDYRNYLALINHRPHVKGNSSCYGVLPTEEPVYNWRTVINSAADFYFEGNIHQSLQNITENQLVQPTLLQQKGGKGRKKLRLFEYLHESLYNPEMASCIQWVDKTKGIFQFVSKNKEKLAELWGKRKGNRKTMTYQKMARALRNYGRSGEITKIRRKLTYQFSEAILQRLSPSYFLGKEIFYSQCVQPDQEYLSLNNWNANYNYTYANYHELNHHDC
In short: as §1

ELK4 = target: T6, ELK4 (Homo sapiens, UniProt P28324-2 1-405)
T6 sequence: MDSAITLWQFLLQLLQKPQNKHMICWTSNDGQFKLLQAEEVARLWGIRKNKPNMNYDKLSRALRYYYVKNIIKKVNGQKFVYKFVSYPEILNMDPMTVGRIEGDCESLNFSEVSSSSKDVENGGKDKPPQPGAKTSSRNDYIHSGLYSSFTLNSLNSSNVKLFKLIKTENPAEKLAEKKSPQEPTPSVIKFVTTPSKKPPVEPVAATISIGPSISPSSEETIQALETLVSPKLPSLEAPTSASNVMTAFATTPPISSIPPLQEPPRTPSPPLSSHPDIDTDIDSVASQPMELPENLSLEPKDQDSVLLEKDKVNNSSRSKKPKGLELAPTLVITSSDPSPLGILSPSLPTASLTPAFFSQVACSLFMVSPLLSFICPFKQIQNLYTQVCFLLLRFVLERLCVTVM
In short: as §1

ERF = target: T7, ERF (Homo sapiens, UniProt P50548 1-548)
T7 sequence: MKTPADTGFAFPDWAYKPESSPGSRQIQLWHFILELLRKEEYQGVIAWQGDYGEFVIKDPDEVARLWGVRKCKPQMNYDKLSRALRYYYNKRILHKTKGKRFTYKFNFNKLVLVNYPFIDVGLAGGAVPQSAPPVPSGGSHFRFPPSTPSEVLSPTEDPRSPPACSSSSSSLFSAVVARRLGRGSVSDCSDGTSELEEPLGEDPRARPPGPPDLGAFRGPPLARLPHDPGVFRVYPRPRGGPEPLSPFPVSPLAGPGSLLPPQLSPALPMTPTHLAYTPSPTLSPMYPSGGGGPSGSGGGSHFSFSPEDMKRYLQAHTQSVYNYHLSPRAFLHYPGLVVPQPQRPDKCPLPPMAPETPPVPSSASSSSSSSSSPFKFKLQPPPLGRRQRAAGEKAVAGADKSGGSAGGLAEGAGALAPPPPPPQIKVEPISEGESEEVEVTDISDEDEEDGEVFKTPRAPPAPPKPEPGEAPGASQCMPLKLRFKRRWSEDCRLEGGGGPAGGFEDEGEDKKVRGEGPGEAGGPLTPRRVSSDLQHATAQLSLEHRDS
In short: as §1

ETV3L = target: T8, ETV3L (Homo sapiens, UniProt Q6ZN32 1-361)
T8 sequence: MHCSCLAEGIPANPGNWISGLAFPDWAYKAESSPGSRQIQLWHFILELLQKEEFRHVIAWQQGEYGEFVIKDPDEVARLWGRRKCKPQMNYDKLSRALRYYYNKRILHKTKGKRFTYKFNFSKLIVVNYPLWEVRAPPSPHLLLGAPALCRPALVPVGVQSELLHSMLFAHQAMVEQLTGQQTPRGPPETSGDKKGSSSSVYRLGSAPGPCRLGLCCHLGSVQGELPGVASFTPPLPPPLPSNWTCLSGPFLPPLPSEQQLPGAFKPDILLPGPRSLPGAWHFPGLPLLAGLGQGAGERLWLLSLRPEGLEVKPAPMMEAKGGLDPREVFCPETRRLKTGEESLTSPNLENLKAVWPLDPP
In short: as §1

ETS2 = target: T9, ETS2 (Homo sapiens, UniProt P15036 1-469)
T9 sequence: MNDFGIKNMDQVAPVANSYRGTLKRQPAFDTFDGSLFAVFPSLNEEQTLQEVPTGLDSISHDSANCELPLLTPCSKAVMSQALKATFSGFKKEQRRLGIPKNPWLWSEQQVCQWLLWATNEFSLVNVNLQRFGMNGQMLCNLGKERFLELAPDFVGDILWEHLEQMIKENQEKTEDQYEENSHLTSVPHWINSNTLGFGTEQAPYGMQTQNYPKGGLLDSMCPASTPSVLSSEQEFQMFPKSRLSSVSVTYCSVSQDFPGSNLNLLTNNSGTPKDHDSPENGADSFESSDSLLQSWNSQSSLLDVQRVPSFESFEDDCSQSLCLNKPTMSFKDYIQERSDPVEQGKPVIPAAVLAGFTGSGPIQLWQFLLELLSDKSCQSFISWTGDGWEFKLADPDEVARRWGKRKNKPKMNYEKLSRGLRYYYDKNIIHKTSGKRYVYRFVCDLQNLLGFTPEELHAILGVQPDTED
In short: as §1

ETV3 = target: T10, ETV3 (Homo sapiens, UniProt P41162-2 1-143)
T10 sequence: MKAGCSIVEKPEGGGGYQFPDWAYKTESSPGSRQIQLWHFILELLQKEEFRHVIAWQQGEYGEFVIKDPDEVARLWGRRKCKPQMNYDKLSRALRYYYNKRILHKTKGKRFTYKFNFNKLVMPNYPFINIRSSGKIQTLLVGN
In short: as §1

ETV6 = ETV6 (Homo sapiens, UniProt P41212 1-452)
In short: as §1

EHF = target: T11, EHF (Homo sapiens, UniProt Q9NZC4 1-300)
T11 sequence: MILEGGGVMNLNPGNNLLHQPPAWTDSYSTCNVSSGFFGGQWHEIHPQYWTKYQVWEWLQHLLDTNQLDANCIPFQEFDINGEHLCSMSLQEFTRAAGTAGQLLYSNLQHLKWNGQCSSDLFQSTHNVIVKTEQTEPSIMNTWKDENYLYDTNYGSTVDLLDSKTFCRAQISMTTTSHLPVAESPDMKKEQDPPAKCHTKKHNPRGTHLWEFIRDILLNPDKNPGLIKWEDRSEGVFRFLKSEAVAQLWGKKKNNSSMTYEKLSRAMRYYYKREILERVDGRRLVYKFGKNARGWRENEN
In short: as §1

SPIB = SPIB (Homo sapiens, UniProt Q01892 1-262)
In short: as §1

ETV1 = ETV1 (Homo sapiens, UniProt P50549 1-477)
In short: as §1

SPDEF = target: T12, SPDEF (Homo sapiens, UniProt O95238 1-335)
T12 sequence: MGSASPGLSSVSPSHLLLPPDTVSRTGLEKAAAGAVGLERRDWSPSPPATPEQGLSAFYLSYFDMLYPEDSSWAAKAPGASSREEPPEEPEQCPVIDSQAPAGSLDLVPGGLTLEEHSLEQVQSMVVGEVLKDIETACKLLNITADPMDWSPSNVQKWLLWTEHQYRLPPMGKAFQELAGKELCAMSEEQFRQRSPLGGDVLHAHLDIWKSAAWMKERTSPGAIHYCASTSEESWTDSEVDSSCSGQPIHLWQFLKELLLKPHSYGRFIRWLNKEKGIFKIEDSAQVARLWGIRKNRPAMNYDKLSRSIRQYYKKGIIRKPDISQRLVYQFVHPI
In short: as §1

Chain of ETV6 (P41212 whole entry): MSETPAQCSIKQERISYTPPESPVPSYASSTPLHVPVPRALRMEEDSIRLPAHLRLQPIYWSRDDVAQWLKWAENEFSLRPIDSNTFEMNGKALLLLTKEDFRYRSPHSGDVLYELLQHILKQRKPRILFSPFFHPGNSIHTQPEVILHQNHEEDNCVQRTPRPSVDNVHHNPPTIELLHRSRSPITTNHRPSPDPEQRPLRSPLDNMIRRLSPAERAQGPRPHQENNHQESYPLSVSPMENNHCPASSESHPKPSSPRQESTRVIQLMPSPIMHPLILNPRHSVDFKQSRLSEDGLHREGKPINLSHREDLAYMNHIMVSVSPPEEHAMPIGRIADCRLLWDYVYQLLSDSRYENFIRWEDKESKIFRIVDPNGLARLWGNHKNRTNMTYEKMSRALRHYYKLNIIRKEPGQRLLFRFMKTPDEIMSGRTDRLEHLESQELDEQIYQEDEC
Chain of ELF1 (P32519 whole entry): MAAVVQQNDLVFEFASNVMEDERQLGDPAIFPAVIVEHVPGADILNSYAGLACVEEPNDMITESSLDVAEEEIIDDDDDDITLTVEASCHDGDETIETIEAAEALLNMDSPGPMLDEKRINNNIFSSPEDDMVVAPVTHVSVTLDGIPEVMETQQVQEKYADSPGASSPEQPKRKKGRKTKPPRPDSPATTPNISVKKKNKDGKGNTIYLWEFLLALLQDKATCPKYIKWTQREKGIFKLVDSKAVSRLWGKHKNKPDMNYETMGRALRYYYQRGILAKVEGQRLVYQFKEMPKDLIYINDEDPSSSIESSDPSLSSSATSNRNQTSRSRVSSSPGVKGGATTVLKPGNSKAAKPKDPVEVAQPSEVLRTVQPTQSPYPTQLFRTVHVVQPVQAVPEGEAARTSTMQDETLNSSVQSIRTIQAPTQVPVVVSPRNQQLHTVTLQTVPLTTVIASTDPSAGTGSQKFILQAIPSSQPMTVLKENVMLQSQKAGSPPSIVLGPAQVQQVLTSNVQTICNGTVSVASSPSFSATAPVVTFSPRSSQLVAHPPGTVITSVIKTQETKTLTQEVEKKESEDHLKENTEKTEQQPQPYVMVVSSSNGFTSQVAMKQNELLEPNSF
Chain of SPIB (Q01892 whole entry): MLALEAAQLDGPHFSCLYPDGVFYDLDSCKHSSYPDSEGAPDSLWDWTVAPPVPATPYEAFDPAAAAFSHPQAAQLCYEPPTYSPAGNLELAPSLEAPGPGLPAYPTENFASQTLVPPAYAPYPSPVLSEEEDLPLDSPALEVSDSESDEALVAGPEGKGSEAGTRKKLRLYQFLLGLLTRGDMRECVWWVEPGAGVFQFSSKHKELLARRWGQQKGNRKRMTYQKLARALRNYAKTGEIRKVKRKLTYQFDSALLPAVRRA
Chain of ETV1 (P50549 whole entry): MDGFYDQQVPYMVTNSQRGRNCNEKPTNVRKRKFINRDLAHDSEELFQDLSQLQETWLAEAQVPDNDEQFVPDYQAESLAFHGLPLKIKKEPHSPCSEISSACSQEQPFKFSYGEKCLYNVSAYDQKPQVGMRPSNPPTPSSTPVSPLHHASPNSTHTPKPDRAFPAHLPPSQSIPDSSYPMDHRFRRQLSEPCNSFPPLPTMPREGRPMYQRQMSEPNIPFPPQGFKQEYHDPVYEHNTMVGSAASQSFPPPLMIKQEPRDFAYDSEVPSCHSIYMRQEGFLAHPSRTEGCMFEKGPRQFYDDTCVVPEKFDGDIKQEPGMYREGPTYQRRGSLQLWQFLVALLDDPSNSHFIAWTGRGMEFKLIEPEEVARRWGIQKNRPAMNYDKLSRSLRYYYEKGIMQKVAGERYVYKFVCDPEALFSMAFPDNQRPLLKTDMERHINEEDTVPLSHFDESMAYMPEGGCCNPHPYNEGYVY

Sequence | binding signal (ELK1) | binding signal (GABPA) | binding signal (ERG) | binding signal (ELF1) | binding signal (ELK3) | binding signal (SPIC) | binding signal (ELK4) | binding signal (ERF) | binding signal (ETV3L) | binding signal (ETS2) | binding signal (ETV3) | binding signal (ETV6) | binding signal (EHF) | binding signal (SPIB) | binding signal (ETV1) | binding signal (SPDEF)
AGTCTC | 1.02 fold enrichment (6-mer frequency, TF over GST control) | 1.01 fold enrichment (6-mer frequency, TF over GST control) | 1.06 fold enrichment (6-mer frequency, TF over GST control) | 1.05 fold enrichment (6-mer frequency, TF over GST control) | 1.03 fold enrichment (6-mer frequency, TF over GST control) | 1.1 fold enrichment (6-mer frequency, TF over GST control) | 1.05 fold enrichment (6-mer frequency, TF over GST control) | 1.04 fold enrichment (6-mer frequency, TF over GST control) | 1.06 fold enrichment (6-mer frequency, TF over GST control) | 1.05 fold enrichment (6-mer frequency, TF over GST control) | 1.09 fold enrichment (6-mer frequency, TF over GST control) | 1.04 fold enrichment (6-mer frequency, TF over GST control) |  |  |  | 
TGAATC | 1.01 fold enrichment (6-mer frequency, TF over GST control) | 1.05 fold enrichment (6-mer frequency, TF over GST control) |  | 1 fold enrichment (6-mer frequency, TF over GST control) |  | 1.01 fold enrichment (6-mer frequency, TF over GST control) | 1.03 fold enrichment (6-mer frequency, TF over GST control) |  |  |  | 1.01 fold enrichment (6-mer frequency, TF over GST control) | 1.01 fold enrichment (6-mer frequency, TF over GST control) | 1.04 fold enrichment (6-mer frequency, TF over GST control) | 1.04 fold enrichment (6-mer frequency, TF over GST control) | 1.01 fold enrichment (6-mer frequency, TF over GST control) | 1.11 fold enrichment (6-mer frequency, TF over GST control)
